The values below come from ChEMBL document CHEMBL2218924, “A broad activity screen in support of a chemogenomic map for kinase signalling research and drug discovery” (Biochem J, 2013).

In assay [1] the target is Ribosomal protein S6 kinase alpha-1 (Homo sapiens) (UniProt Q15418). As to conditions: at 1 µM.
Assay [2] shares this target. The settings on record: at 10 µM.
The target in assay [3] is Ribosomal protein S6 kinase alpha-3 (Homo sapiens) (UniProt P51812). As to conditions: at 1 µM.
The target is the same in assay [4]. The settings on record: at 10 µM.
The target of assay [5] is Ribosomal protein S6 kinase alpha-2 (Homo sapiens) (UniProt Q15349). The settings on record: at 1 µM.
Ribosomal protein S6 kinase alpha-2 (Homo sapiens), sequence (Q15349 whole entry): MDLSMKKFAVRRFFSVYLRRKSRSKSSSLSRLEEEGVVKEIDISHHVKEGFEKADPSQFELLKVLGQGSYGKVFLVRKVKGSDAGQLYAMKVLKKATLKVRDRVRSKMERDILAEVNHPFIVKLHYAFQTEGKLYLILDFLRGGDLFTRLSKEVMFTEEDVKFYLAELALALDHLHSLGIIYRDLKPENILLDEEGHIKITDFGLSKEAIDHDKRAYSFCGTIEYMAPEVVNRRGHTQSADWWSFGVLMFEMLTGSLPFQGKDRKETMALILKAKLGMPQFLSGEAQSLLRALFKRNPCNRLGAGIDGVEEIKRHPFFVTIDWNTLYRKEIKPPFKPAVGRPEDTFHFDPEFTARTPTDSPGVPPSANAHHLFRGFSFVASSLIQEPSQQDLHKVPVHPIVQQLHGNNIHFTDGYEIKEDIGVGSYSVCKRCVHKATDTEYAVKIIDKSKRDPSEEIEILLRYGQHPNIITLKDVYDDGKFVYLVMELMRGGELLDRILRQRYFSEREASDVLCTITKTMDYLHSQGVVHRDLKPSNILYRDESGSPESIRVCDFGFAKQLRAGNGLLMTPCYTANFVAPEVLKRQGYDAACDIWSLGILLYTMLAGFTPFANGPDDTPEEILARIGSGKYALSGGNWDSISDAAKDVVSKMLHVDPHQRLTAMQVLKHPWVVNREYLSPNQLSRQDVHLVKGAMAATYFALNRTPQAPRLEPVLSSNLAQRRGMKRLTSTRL
Assay [6] has the same target. As to conditions: at 10 µM.
The target of assay [7] is Ribosomal protein S6 kinase alpha-6 (Homo sapiens) (UniProt Q9UK32). The settings on record: at 1 µM.
Ribosomal protein S6 kinase alpha-6 (Homo sapiens), sequence (Q9UK32 whole entry): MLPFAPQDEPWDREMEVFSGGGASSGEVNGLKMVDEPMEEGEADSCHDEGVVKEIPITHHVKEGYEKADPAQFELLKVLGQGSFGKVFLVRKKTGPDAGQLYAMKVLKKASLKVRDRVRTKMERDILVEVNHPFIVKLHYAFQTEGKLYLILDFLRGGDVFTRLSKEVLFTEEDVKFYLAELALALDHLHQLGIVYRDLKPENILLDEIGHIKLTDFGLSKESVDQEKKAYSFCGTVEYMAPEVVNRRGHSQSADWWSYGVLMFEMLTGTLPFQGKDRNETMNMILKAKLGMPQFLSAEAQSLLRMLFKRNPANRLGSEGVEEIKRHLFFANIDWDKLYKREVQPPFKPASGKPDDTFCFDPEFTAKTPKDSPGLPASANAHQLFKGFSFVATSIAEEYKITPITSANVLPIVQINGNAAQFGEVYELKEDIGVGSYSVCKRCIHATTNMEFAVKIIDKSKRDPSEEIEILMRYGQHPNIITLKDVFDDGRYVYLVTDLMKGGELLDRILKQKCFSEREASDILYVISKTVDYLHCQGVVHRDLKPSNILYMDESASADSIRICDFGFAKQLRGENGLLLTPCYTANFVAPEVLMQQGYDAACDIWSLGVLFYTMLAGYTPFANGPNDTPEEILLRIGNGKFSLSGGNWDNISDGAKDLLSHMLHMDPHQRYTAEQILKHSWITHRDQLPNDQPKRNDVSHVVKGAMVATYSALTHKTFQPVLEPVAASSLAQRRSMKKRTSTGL
The target is the same in assay [8]. As to conditions: at 10 µM.
Assay [9] deals with Mitogen-activated protein kinase 14 (Homo sapiens) (UniProt Q16539). As to conditions: at 1 µM.
Mitogen-activated protein kinase 14 (Homo sapiens), sequence (Q16539 whole entry): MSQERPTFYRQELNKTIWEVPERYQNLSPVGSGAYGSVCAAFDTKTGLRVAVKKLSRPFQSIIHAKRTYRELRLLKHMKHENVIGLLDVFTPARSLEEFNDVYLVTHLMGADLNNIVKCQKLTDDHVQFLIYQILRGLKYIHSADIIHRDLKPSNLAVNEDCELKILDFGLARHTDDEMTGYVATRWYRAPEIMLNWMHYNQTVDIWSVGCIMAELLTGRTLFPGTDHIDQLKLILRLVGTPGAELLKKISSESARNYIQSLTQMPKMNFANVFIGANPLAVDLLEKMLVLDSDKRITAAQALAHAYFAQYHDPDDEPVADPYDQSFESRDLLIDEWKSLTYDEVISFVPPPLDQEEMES
For assay [10] the target is unchanged. The settings on record: at 10 µM.
The target in assay [11] is Mitogen-activated protein kinase 11 (Homo sapiens) (UniProt Q15759). As to conditions: at 1 µM.
Mitogen-activated protein kinase 11 (Homo sapiens), sequence (Q15759 whole entry): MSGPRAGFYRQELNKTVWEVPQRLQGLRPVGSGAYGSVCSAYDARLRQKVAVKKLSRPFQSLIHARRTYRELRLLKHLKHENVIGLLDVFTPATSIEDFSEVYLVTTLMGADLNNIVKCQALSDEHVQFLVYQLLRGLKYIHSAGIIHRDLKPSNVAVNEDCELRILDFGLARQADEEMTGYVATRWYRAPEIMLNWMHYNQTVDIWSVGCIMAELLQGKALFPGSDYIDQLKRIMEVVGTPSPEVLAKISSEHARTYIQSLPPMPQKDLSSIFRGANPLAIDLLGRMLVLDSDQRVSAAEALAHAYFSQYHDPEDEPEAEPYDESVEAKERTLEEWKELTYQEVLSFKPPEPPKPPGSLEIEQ
The target is the same in assay [12]. The settings on record: at 10 µM.
Assay [13] concerns the target T1, Serine/threonine-protein kinase Sgk2 (Homo sapiens) (UniProt Q9HBY8).
T1 sequence (whole entry): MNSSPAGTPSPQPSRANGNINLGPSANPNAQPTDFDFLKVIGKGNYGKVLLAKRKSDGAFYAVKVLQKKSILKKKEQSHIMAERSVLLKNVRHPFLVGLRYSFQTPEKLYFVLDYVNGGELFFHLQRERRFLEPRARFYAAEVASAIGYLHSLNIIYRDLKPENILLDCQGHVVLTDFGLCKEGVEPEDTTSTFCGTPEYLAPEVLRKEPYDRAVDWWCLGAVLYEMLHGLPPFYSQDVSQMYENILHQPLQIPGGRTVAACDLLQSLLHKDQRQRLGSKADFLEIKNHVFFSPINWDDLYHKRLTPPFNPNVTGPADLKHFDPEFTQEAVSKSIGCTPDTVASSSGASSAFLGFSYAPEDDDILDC
As to conditions: at 10 µM.

The target of assay [14] is Serine/threonine-protein kinase SIK1 (Homo sapiens) (UniProt P57059). The settings on record: at 1 µM.
Serine/threonine-protein kinase SIK1 (Homo sapiens), sequence (P57059 whole entry): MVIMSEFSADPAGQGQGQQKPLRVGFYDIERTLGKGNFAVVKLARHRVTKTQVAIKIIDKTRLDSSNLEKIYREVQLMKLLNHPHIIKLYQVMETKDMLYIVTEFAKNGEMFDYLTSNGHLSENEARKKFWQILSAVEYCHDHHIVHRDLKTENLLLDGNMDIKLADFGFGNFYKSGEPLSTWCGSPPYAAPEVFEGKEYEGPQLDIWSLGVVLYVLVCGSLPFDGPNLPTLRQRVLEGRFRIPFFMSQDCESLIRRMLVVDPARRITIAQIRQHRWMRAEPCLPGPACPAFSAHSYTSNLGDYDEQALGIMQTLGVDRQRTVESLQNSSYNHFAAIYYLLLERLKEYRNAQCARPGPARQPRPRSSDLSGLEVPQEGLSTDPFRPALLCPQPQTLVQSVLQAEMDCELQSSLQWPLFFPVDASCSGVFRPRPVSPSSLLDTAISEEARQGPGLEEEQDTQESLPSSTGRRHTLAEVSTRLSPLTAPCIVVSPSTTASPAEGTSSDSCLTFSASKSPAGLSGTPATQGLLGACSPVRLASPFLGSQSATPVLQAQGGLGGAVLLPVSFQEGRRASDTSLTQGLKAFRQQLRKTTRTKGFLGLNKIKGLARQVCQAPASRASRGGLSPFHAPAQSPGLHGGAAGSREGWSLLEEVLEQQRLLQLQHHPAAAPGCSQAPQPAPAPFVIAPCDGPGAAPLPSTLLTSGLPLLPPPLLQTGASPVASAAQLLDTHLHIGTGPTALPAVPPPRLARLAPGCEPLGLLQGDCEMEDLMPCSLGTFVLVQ
The target of assay [15] is T2, Mitogen-activated protein kinase 13 (Homo sapiens) (UniProt O15264).
T2 sequence (whole entry): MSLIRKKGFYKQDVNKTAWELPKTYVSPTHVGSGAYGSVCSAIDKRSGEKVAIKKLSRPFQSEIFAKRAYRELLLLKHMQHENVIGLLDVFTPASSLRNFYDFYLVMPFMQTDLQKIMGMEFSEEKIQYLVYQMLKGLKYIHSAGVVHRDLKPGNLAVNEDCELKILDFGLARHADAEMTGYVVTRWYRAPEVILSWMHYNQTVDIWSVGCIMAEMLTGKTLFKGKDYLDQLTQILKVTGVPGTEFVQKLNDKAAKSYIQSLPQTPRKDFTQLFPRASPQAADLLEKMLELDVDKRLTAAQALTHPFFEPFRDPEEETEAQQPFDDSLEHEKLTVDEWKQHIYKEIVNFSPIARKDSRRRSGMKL
As to conditions: at 1 µM.

For assay [16], the target named is T2, Mitogen-activated protein kinase 13 (Homo sapiens). As to conditions: at 10 µM.
Assay [17] concerns the target T3, Serine/threonine-protein kinase Sgk1 (Homo sapiens) (UniProt O00141).
T3 sequence (whole entry): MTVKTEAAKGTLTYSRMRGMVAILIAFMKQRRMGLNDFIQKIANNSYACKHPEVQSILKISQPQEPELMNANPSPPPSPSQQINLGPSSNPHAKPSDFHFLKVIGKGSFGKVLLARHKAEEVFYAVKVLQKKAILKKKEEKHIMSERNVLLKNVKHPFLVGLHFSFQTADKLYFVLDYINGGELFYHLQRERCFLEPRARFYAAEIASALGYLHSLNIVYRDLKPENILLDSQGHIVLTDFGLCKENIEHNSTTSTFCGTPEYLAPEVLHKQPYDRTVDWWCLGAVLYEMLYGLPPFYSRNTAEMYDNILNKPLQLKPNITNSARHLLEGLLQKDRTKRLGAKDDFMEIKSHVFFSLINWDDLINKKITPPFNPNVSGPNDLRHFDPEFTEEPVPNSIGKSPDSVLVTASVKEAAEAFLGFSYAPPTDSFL
The settings on record: at 1 µM.

Assay [18] concerns the target T1, Serine/threonine-protein kinase Sgk2 (Homo sapiens). As to conditions: at 1 µM.
For assay [19], the target named is T3, Serine/threonine-protein kinase Sgk1 (Homo sapiens). The settings on record: at 10 µM.
The target of assay [20] is T4, Serine/threonine-protein kinase Sgk3 (Homo sapiens) (UniProt Q96BR1).
T4 sequence (whole entry): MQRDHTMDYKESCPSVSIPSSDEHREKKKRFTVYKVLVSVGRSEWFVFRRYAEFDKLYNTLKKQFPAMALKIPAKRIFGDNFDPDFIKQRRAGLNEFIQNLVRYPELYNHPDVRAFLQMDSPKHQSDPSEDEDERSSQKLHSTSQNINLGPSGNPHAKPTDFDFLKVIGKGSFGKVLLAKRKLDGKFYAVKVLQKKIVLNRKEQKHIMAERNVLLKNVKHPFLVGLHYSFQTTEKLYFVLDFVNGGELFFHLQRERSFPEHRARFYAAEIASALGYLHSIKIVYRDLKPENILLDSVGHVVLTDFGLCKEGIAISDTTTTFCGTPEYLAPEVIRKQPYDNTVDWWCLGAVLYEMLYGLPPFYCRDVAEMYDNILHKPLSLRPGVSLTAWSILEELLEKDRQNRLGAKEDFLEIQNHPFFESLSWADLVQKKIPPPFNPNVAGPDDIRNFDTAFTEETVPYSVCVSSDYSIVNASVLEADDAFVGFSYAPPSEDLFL
As to conditions: at 10 µM.

Ribosomal protein S6 kinase alpha-1 (Homo sapiens), sequence (Q15418 whole entry): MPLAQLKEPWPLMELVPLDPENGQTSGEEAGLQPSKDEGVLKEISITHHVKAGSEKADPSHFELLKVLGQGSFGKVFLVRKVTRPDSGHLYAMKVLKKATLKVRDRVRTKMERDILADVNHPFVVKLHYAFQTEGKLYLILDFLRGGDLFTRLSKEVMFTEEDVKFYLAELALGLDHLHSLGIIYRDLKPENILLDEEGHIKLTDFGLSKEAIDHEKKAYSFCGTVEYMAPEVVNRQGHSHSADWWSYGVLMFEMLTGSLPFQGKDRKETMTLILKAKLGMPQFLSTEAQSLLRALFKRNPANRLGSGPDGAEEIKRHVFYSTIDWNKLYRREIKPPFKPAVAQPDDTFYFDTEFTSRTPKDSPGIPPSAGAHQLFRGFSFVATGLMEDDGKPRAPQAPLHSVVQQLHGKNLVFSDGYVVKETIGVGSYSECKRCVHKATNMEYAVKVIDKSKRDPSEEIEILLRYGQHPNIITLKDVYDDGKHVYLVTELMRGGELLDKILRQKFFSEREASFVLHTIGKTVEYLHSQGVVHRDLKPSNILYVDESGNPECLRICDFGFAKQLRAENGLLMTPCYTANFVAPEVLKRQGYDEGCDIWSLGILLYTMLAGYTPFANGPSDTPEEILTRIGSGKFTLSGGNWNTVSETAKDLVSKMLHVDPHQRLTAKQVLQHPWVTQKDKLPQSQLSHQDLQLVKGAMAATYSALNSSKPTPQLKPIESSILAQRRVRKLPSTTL
Ribosomal protein S6 kinase alpha-3 (Homo sapiens), sequence (P51812 whole entry): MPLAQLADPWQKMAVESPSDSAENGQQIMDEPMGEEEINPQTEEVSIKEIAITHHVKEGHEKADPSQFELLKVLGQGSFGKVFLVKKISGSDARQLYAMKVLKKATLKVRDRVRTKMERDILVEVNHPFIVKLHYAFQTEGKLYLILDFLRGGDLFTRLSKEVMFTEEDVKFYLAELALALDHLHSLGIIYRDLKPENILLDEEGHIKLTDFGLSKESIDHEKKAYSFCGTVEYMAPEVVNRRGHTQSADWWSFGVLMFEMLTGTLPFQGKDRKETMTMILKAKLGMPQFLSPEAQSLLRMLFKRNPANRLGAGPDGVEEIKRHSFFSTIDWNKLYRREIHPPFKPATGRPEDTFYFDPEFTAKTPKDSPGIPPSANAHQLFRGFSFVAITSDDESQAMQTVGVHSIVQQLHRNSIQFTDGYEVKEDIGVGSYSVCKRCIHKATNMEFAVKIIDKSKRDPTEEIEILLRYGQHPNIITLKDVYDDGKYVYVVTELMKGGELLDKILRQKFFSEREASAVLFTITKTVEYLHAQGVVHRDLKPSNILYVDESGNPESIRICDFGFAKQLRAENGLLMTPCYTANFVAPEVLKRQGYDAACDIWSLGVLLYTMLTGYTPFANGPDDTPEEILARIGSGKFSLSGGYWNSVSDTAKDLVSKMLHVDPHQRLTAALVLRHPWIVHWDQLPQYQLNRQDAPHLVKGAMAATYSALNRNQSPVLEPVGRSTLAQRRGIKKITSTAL

Consider `CSc1nc(-c2ccc(F)cc2)c(-c2ccnc(NC(C)c3ccccc3)c2)[nH]1` (stereo not drawn), for which the residual activity in assay [1] was found to be 82%; in assay [2], 74%; in assay [3], 81%; in assay [4], 50%; in assay [5], 40%; in [6], 42%. Moreover, the residual activity was 86% in assay [7]; 69% in assay [8]; -1% in [9]; 0% in [10]; 10% in assay [11]; -2% in assay [12]. Moreover, the residual activity in assay [13] was 91%; in [14], 144%.
Regarding `COc1cc2c(cc1OC)-c1n[nH]c(Nc3cccc(F)c3)c1C2`, the residual activity was found to be 112% in assay [1]; 79% in assay [2]; 63% in assay [3]; 39% in [4]; 63% in assay [6]; 105% in assay [7]. The residual activity in [9] is 69%; in assay [10] it was 44%; in assay [11], 60%; in assay [12], 25%; in [15], 102%; in assay [16] it was 74%. Also, the residual activity stood at 70% in assay [17], 109% in assay [18], 98% in [13] and 4% in assay [14].
Regarding `O=C(CCCc1ccc(-c2ccccc2F)cc1)Nc1ccc(O)cc1`, the residual activity in [1] worked out at 90%; in assay [2], 89%; in assay [3], 111%; in assay [4], 129%; in assay [5] it was 97%; in assay [6], 86%. The residual activity in assay [7] was found to be 104%; in assay [8], 96%; in assay [9], 91%; in assay [10] it was 59%; in [11], 105%; in [12], 95%. The residual activity was found to be 105% in assay [15]; 96% in assay [16]; 83% in [17]; 179% in assay [19]; 131% in assay [18]; 135% in assay [13].
On to `CCCCc1c(-c2ccc(OC)cc2)[nH]c2nccnc12`, for which the residual activity in [1] was 122%; in assay [2] it was 109%; in assay [3], 55%; in assay [4], 52%; in assay [5] it was 70%; in assay [6] it was 70%. The residual activity worked out at 89% in [7]; 100% in [8]; 106% in assay [11]; 106% in assay [17]; 117% in assay [19]; 90% in assay [18]. Besides, the residual activity came out at 81% in [13], 88% in assay [20] and 86% in assay [14].
On to `O=C1Nc2ccc(Cl)cc2/C1=C/c1cc(Cl)c(O)c(Cl)c1`, for which the residual activity in [1] is 94%; in [2], 29%; in [3] it was 68%; in assay [4] it was 20%; in [5] it was 88%; in assay [6] it was 36%. Moreover, the residual activity in assay [7] is 77%; in assay [8] it was 55%; in assay [9] it was 54%; in [10], 10%; in [11] it was 88%; in assay [12], 67%. Moreover, the residual activity in assay [16] was found to be 93%; in assay [17], 64%; in assay [19], 69%; in [18], 84%; in assay [13], 55%; in assay [20] it was 81%. In assay [14], the residual activity is 72%.
In the case of `CCCC(=O)Oc1ccc2[nH]c(C(=O)c3cc4ccccc4[nH]3)cc2c1`, the residual activity was determined as 129% in assay [1]; 99% in assay [2]; 122% in assay [3]; 93% in assay [4]; 102% in [5]; 90% in [6]. Moreover, the residual activity in assay [9] was determined as 79%; in assay [10] it was 81%; in assay [11], 104%; in assay [15] it was 104%; in assay [16], 86%; in [17] it was 101%. The residual activity is 95% in [19]; 99% in assay [18]; 96% in assay [13]; 85% in [20]; 83% in assay [14].
Consider `O=S(=O)(NCCNC/C=C/c1ccc(Br)cc1)c1cccc2cnccc12`, for which the residual activity in [1] was 53%; in assay [2], 24%; in [3] it was 26%; in assay [4] it was 6%; in assay [5], 70%; in [6], 13%. The residual activity in assay [7] is 18%; in [8], 9%; in assay [13], 30%; in assay [14], 137%.
As to `COc1ccc2c(c1)c(C1=C(c3c[nH]c4ccccc34)C(=O)NC1=O)cn2CCCN(C)C`, the residual activity is 6% in assay [1]; 1% in assay [2]; 2% in assay [3]; -1% in [4]; 0% in [5]; -2% in assay [6]. The residual activity in [7] stood at 4%; in assay [8], 2%; in [16], 100%; in assay [17] it was 107%; in [19] it was 56%; in assay [18], 80%. Further, the residual activity is 41% in assay [13] and 77% in [14].
